The panel holds about 83,000 compounds, 20% with a hit somewhere; the sample as a whole holds those more often.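 Plates (96-well) were seeded with cells, treated with compound at one concentration, and incubated for 48 hours before percent growth was determined.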 Calls of active or inactive are those of the source. Rule for the calls: active = growth percent below 10; inactive = the rest.

This assay concerns HL-60(TB) leukemia. Description: NCI-60 one-dose screen, 48 h (100 = growth as untreated, 0 = no growth, -100 = all killed). The following applies: 10 µM unless noted.
As for `CCN1C(=O)N(CC)C2C1NN=c1s/c(=C3\C(=O)N(C)c4ccccc43)c(=O)n12` (stereo not given), the growth is -13% (active).
Consider `CC1=CCC[C@@H]2C1(C)CC[C@H](C)[C@@]2(C)CC1=CC(=O)C(SC(C)(C)C)=CC1=O` (stereo not given in full), for which the growth is 56.4% (inactive).
On to `CNC(=O)c1cc(Oc2cccc3nc(Nc4ccc(Cl)c(F)c4)ccc23)ccn1`, for which the growth was 95% (inactive).
For `CCOC(=O)Nc1ccc2c(c1)C(=O)N(CC)c1ccccc1O2`, the growth was -17% (active).
In the case of `COc1cc(Cc2cc(-c3ccc(Cl)cc3)n[nH]c2=O)ccc1O` it was 93.5% (inactive).
In the case of `C[C@@H]1CC[C@@H]2[C@@H]1[C@H](OC(=O)/C=C/c1ccccc1)[C@]1(C3CCCCC3)C[C@@H](OC(=O)CO)[C@@]2(C)O1` it was 74.5% (inactive); in that of `N#Cc1c(NN)n(C2OC(CO)C(O)C2O)c2ncnc(N)c12` (stereo not given), -52.1% (active).
Turning to `Nc1nc(N)c(N=Nc2ccc(C(=O)O)cc2)c(N)n1`, the growth is 90% (inactive).
Take `CN1CCN(c2ccc(NC3=C(Cl)C(=O)c4ncccc4C3=O)cc2C(F)(F)F)CC1`: the growth was -16.2% (active).
As for `COc1ccc2c(CCCC(c3ccccc3)c3ccccc3)c3[n+](cc2c1OC)CCc1cc2c(cc1-3)OCO2`, the figure is -30.9% (active); as for `CCCCCCCC/C=C\CCCCCCCCOc1ccccc1CC(=O)NCC[N+]1(C)CCCCC1`, -19.6% (active); as for `O=C1c2c(c3c4ccccc4n(CCCCCCBr)c3c3[nH]c4ccccc4c23)C(=O)N1O`, -41.7% (active).
As to `CCn1cc(C(=O)O)c(=O)c2cc(F)c(N3CCN(S(=O)(=O)c4ccc(Cl)cc4Cl)CC3)cc21`, the growth is -51.7% (active).
Take `CC(C)=CCC[C@](C)(O)[C@H]1CC[C@]2(C)[C@@H]1CC[C@@H]1[C@@]3(C)C/C(=C/c4ccc(Br)cc4)C(=O)C(C)(C)[C@@H]3CC[C@]12C`: the growth was 92.9% (inactive).
On to `Cc1cccc2c1NC(=O)[C@@]21[C@H](C(=O)c2ccccc2)[C@]2(C(=O)Nc3ccccc32)[C@H]2CCCN21`, for which the growth is 14.6% [100 µM] (inactive).
As for `CCOC(=O)C1=C(C)N=C2SC=C(c3ccccc3)N2[C@H]1c1cn[nH]c1-c1ccc(Cl)cc1`, the figure is 1.71% (active).
In the case of `CCN(CC)CCCC(C)Nc1c2ccc(C)cc2nc2ccc(OC)cc12` (stereo not given) it was 11.4% (inactive); in that of `Cn1c(/C=C/[N+](=O)[O-])cc2ccccc21`, 53.4% (inactive).
As for `O=C(/C=C/c1cccs1)Nc1ncc(Cc2ccccc2F)s1`, the growth is -40.2% (active).
Consider `FC(F)(F)c1ccc(-c2cnc(Cl)nc2N2CCC3(CC2)OCCO3)cc1`, for which the growth is 83.6% (inactive).
`COc1ccc(-c2nnc(SCC(=O)Nc3ccc(C(=O)/C=C/c4ccc(OC)c(OC)c4)cc3)o2)cc1`: the growth is 74.7% (inactive).
As for `CCCCCC(CCC)COC(=O)c1ccc(OC)cc1` (stereo not given), the figure is 90.5% (inactive); as for `CC1=CC(=O)C=CC1=Nc1ccc(N(C)C)cc1`, -1.75% (active).
On to `CS(=O)(=O)c1ccc(-c2nc3cc(Cl)ccc3n2CC(=O)N/N=C/c2ccc(Cl)cc2)cc1`, for which the growth was 25.3% (inactive).
In the case of `COC(=O)[C@@H](NC(=O)NC(=O)NC(=O)CI)C(C)C` it was 77.9% (inactive).
As for `COC(=O)Cc1nc(C#N)c(N(C)C)o1`, the figure is 99.5% (inactive); as for `C=C1C(=O)O[C@H]2[C@H]1CC/C(COC(=O)c1cc3cc(F)ccc3[nH]1)=C\CC[C@@]1(C)O[C@@H]21`, -32.6% (active); as for `CCn1c(-c2cc3c([nH]c4ccccc43)c(-c3cccc(O)c3)n2)n[nH]c1=S`, 4.16% (active).
As for `OCCNc1nc(NCCO)nc(Nc2ccc(C3=NN(c4cc(Cl)cc(Cl)c4)C(c4ccc(Cl)cc4)C3)cc2)n1` (stereo not given), the figure is 13.7% (inactive).
As for `O=S(=O)(Nc1cc(Sc2cccc3cccnc23)c(O)c2ccccc12)c1ccc(F)cc1`, the growth is -21.9% (active).
As for `Cn1cc(-c2csc(-c3cn(CCCN4CCOCC4)c4ccc(F)cc34)n2)c2cccnc21`, the growth is 69.9% (inactive).
Regarding `COc1ccc(/C=N/NC(=O)Cn2c(-c3ccc(S(C)(=O)=O)cc3)nc3cc(Cl)ccc32)cc1`, the growth is -51.6% (active).
As for `O=S(=O)(NCCNc1nccc(-c2c(-c3ccc(O)cc3)nc3sccn23)n1)c1cccc2ccccc12`, the growth was 90.3% (inactive).
Regarding `CC(=O)OCC(=O)[C@@]1(O)CC[C@H]2[C@@H]3CC(=C(Br)Br)C4=CC(=O)CC[C@]4(C)[C@H]3C(=O)C[C@@]21C`, the growth is 90.1% (inactive).
For `CN1CCN(c2ccc(NC3=CC(=O)c4ncncc4C3=O)cc2)CC1`, the growth was -32.1% (active).
For `C=C(C)[C@@H]1C[C@@H]2Cc3ccc(Cl)c(C)c3N1O2`, the growth is 3.4% (active).
Consider `Cc1ccc(-c2csc(NC(=O)N3CCN(c4cc5c(cc4F)c(=O)c(C(=O)O)cn5C4CC4)CC3)n2)cc1`, for which the growth was -15.5% (active).
With `COc1ccc(Cl)cc1NC(=O)c1cc2c(n1C)-c1nc(NC(=O)C(C)(C)C)sc1CC2`, the growth is 82.7% (inactive).
For the molecule `COC(=O)[C@@H]1[C@H](O)[C@H](C)[C@H](O)[C@@](C)(O)/C=C\C=C(C)C(=O)Nc2c(C)c(OC(C)=O)c3c(c2O)C(=O)C(C)=C2OCOC(=C23)C(C)=C[C@@](C)(O)[C@H](O)[C@@H](C)[C@H]1OC(C)=O`, the growth was 71.2% (inactive).
In the case of `COc1cccc(N2CCN(c3cccc(C)n3)CC2)c1`, the growth is 100% (inactive).

Source of the values: PubChem BioAssay (NCI).
